# According to PubChem BioAssay AID743343 (Broad Institute, 2014):
# Measured potencies and affinities stand elsewhere. Active and inactive are the calls of the source. The rule behind the calls is not given here.
# Tested on: Drosophila melanogaster bursicon receptor LGR2 (rickets)
# Assay: LGR2 antagonists, dose response, cell-based, HEK293, CRE-luciferase reporter, cherry pick, set 2 (AID 743343)
row,Structure (SMILES),outcome
1,COc1ccccc1N1CCN(C(=O)c2sc3nc(-c4ccc(F)cc4)cn3c2C)CC1,inactive
2,C[C@H](CO)N1C[C@H](C)[C@@H](CN(C)C(=O)Nc2ccc3c(c2)OCO3)Oc2c(cccc2N(C)C)C1=O,inactive
3,COc1ccc2cc(C#N)c(Nc3cccc(F)c3)nc2c1,inactive
4,CCCCN(Cc1ccccc1)S(=O)(=O)c1cc2c(cc1Br)CC(C)N2C(C)=O (centres undefined),inactive
5,C[C@H](CO)N1C[C@H](C)[C@@H](CN(C)S(=O)(=O)c2cccs2)Oc2c(cccc2N(C)C)C1=O,inactive
6,O=S(=O)(Nc1ccc(O)c2ccccc12)c1ccc(OC(F)(F)F)cc1,inactive
7,CC(C)N(C(=O)COC(=O)c1ccccc1C(=O)c1ccc(Cl)c([N+](=O)[O-])c1)C(C)C,inactive
8,COCC#Cc1ccc2c(c1)O[C@H](CN(C)S(=O)(=O)c1cccc(F)c1)[C@@H](C)CN([C@H](C)CO)S2(=O)=O,inactive
9,COc1ccccc1CN(C)C[C@@H]1OCc2cnnn2CCCC(=O)N([C@H](C)CO)C[C@H]1C,inactive
10,CCOC(=O)C(C)N1c2cccc3cccc(c23)S1(=O)=O (centres undefined),inactive
11,COc1cccc(C(=O)Nc2ccc3c(c2)OC[C@@H](C)N(CC2CC2)C[C@H](C)[C@H](OC)CN(C)C3=O)c1,inactive
12,Cc1ccc(S(=O)(=O)N(C)C[C@H]2Oc3cc(Br)ccc3S(=O)(=O)N([C@H](C)CO)C[C@H]2C)cc1,inactive
13,CCn1cc(S(=O)(=O)Nc2cccnc2)cn1,inactive
14,O=c1cc(-c2c(F)c(F)c(F)c(F)c2F)oc2ccccc12,inactive
15,COc1ccc(NC(=O)Nc2ccc3c(c2)CC(=O)N([C@@H](C)CO)C[C@@H](C)[C@H](CN(C)Cc2ccncc2)O3)cc1,inactive
16,CC(=O)c1c(C)[nH]c(C(=O)CN2C(=O)NC(C)(c3ccc(C)cc3)C2=O)c1C (centres undefined),inactive
17,CC(C)(C)c1nc2ccc(Cl)cn2c1CC1CCCCC1,inactive
18,N#C[C@@H]1[C@H](c2ccc(C#CC3CCCCC3)cc2)[C@@H](CO)N1C(=O)c1cccc(F)c1,inactive
19,O=[N+]([O-])c1cc(S(=O)(=O)N2CCCCCC2)ccc1Cl,inactive
20,C[C@H](CO)N1C[C@H](C)[C@@H](CN(C)CC2CCOCC2)Oc2ncc(Br)cc2C1=O,inactive

row,Structure (SMILES),outcome
1,CC(C)CCNC(=O)C(c1ccc(O)cc1)N(Cc1cccs1)C(=O)C1COc2ccccc2O1 (centres undefined),inactive
2,C[C@@H]1CN([C@H](C)CO)C(=O)c2cc(NC(=O)Nc3cccc4ccccc34)ccc2O[C@@H]1CN(C)C(=O)Nc1ccccc1,inactive
3,CCCCOc1cc(NCc2ccccc2)c2ncn(C(C)C)c2c1,inactive
4,Cn1cnc(S(=O)(=O)N2C[C@@H](O)COC[C@H]3O[C@H](CC(=O)NC4CCCC4)CC[C@@H]32)c1,inactive
5,Cc1ccc(S(=O)(=O)Nc2ccc3c(c2)CC(=O)N([C@H](C)CO)C[C@H](C)[C@H](CN(C)Cc2ccc(Cl)c(Cl)c2)O3)cc1,inactive
6,O=C(Cc1ccccc1Cl)Nc1cccnc1,inactive
7,CC(=O)N1CCc2cc(S(=O)(=O)C(C)CC(=O)NCc3ccco3)ccc21 (centres undefined),inactive
8,CC(C)c1ccc(NC(=O)N2CCN(S(=O)(=O)c3ccccc3)CC2)cc1,inactive
9,Cc1ccc2nc(-c3ccc(NC(=O)c4cccnc4)cc3)oc2c1,inactive
10,Cc1cccc(Cn2ncc(Cl)c(Cl)c2=O)c1,inactive
11,COC(=O)c1ccc(Nc2cc(C)nc3ccc(C)cc23)cc1,inactive
12,Cc1ccc(CNS(=O)(=O)c2ccc3c(c2)CCN3C(=O)CCCC(=O)O)cc1,inactive
13,CCc1nnc(NC(=O)CSc2nnc3ncccn23)s1,inactive
14,O=C(CN1CCOc2ccccc21)NCc1ccc(F)cc1,inactive
15,Cc1cc(Cl)ccc1OCCCC(=O)Nc1cc(S(=O)(=O)N2CCOCC2)ccc1N1CCOCC1,inactive
16,O=C(Nc1cc(S(=O)(=O)Nc2ccccc2Cl)ccc1O)c1ccc(F)cc1F,inactive
17,CO[C@H]1CN(C)C(=O)c2ccc(NC(=O)C3CC3)cc2OC[C@@H](C)N(C(=O)Cc2ccccn2)C[C@H]1C,inactive
18,Cc1noc2ncnc(Sc3ccc(Br)cc3)c12,inactive
19,CC1CCN(C(=O)c2ccc(S(=O)(=O)Cc3cc(F)ccc3F)c([N+](=O)[O-])c2)CC1,inactive
